Compound activity deposited in PubChem by National Center for Advancing Translational Sciences (NCATS).
Sfp inh: Sfp phosphopantetheinyl transferase inhibition | Biochemical Sfp PPTase activity, qHTS | 310,000 compounds, 3.5% hits | Q9F4F7 | Potency, µM, for the others: largest response in the series, negative = inhibition, most hits filed as inhibitors;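 also: the enzyme is Sfp with the accession as filed and its product quenches rhodamine fluorescence; 0% = enzyme reaction without inhibitor and -100% = no enzyme wells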
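Buffer: 50 mM Hepes-Na pH 7.6, 10 mM MgCl2, 0.01% Nonidet P-40, 0.01% BSA. Enzyme 15 nM, pre-exposed to compound 15 min; substrates then added and fluorescence change tracked over 30 min.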
JMJD2A Tudor: JMJD2A Tudor domain (human) inhibition | Potency, µM (doses to about 114 µM), for inactives: at the highest dose activity change, negative = inhibition, actives largely listed as inhibitors | AlphaScreen JMJD2A-Tudor / H3K4me3 peptide binding | O75164 | 390,000 compounds, 4.4% hits; also: % is scaled to controls: 0 for no effect and ±100 for the full control effect; nearly all actives have a fitted effect of over 50% in size
G9a block: inhibitors of human histone lysine methyltransferase G9a | 350,000 compounds, 8.8% hits | Potency, µM (highest dose often 102 µM), for inactives: top-dose activity, negative = inhibition, actives largely listed as inhibitors | Q96KQ7 | G9a H3K9 monomethylation, AlphaScreen, 2 h; also: % is scaled to controls: 0 for no effect and ±100 for the full control effect; nearly all actives have a fitted effect of over 75% in size
Target sequence (Q96KQ7 913-1193 limits assumed): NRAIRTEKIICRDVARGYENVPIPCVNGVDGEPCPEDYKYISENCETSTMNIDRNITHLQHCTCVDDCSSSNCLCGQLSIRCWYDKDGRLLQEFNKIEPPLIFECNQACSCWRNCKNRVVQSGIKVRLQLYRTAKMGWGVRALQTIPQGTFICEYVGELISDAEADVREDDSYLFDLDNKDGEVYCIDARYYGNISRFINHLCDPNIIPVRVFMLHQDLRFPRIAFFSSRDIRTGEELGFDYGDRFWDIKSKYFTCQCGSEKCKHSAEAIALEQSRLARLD
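Using a bead-based AlphaScreen, monomethylated H3K9 product from 2 h room-temperature reactions (G9a 20 nM, peptide 500 nM, SAM 20 uM) was detected with 0.5 ug/mL rabbit anti-H3K9me1 antibody.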
12-LOX inh: ALOX12 (human) lipoxygenase inhibition; purified 12hLO, xylenol orange hydroperoxide absorbance; Potency, µM (titrated, usually from 108 µM), inactives show at the highest dose activity change, negative = inhibition, actives largely listed as inhibitors; 580,000 compounds, 1.1% hits; P18054; also: % is scaled to controls: 0 for no effect and ±100 for the full control effect
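Purified human 12hLO (150 nM final) in 25 mM Hepes, 0.01% Triton X-100, pH 7.0 was preincubated 15 min at room temperature with compound. Then 40 uM arachidonic acid was added, 30 min. Hydroperoxide was read by Fe-XO absorbance ratio 573/405 nm.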
HP1b chromo inh: inhibitors of HP1-beta chromodomain binding to methylated histone tails | AlphaScreen HP1-beta / biotin-H3K9me3 peptide binding | AID 540317 | P83916 | Potency, µM (highest dose often 114 µM), inactives show at the top dose activity change, negative = inhibition, usual class: inhibitors | 390,000 compounds, 0.56% hits; also: nearly all actives have a fitted effect of over 70% in size
Target sequence (P83916 whole entry, looked up): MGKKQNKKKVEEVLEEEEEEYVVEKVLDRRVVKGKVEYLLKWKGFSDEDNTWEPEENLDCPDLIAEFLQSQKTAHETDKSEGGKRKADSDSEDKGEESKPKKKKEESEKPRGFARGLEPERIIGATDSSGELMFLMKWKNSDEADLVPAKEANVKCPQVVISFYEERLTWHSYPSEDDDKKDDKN
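AlphaScreen: HP1-beta (50 nM) preformed 30 min with biotin-H3(1-18)K9me3 peptide (50 nM) in PBS pH 7.4, 0.01% Tween-20. Compound added for 30 min at RT, then streptavidin donor/nickel chelate acceptor beads (10 ug/mL) for 30 min.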
BAZ2B block: blocks human BAZ2B; Q9UIF8; 360,000 compounds, 4.4% hits; Potency, µM (series often up to 114 µM), for inactives: at the top dose activity change, negative = inhibition, hits mostly inhibitors; AlphaScreen BAZ2B-H3K14Ac peptide displacement; also: % is scaled to controls: 0 for no effect and ±100 for the full control effect; nearly all actives have a fitted effect of over 60% in size
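Multi-concentration screen (max 110 uM) measuring displacement of acetylated histone H3 peptide from BAZ2B by AlphaScreen, using 50 nM protein, 50 nM peptide and 10 ug/mL streptavidin donor plus Ni-chelate acceptor beads.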
Numbers without * were called inactive; ? = inconclusive; · = no result shown; [ ] = dose if it differs, or a comment. This is a sample that favours compounds with a hit; in the whole collection about 8.7% have one here. Calls follow the shape of the dose curve; as a rule, active = well fitted curve in the direction sought with a large enough effect; inconclusive = small, poorly fitted or top-dose-only effect, or another doubt; inactive = no such curve, though single readings can be large; an effect the other way counts as inactive or inconclusive. Potency is read from the fitted curve at half-maximal effect.

SMILES | Sfp inh | JMJD2A Tudor | G9a block | 12-LOX inh | HP1b chromo inh | BAZ2B block
COCCNC(=O)c1cnn(-c2ccc(C)cc2C)c1C1CCN(C(=O)OC(C)(C)C)CC1 | · | -15% | -3%[59 µM] | -14% | 43% | 6%[57.1 µM]
CCCc1noc(-c2ccn3c(CNC(=O)Cc4ccccc4Cl)nnc3c2)n1 | · | · | · | 45µM* | · | ·
Cc1ccccc1-c1nsc(SCC(=O)NCc2ccc3c(c2)OCO3)n1 | -21% | -17% | 35µM* | 0% | -7% | -3%
COC(=O)/C(C#N)=C\c1cccc(Oc2ccc(Cl)cc2)c1 | · | · | · | -22% | · | ·
Cc1ccc(S(=O)(=O)N2CCN(C(C)CC(=O)O)CC2)cc1 (stereo unspecified) | ? | 5.6µM* | 28µM* | ? | ? | 50µM*
COc1ccc(-c2nnc(C3CCN(S(=O)(=O)c4cccc(Cl)c4)CC3)o2)cc1 | · | ? | 11µM* | -9% | 25% | -8%
Cc1ccc(-c2ccc(/C=C/C(=O)c3ccccc3)o2)cc1Cl | · | · | · | 11µM* | · | ·
COc1ccc(-c2ccnc(-c3nnc(C)n3C(C)C)c2)cc1OC | · | · | · | -6%[176 µM] | · | ·
COCC(=O)N[C@H]1C[C@H]2C(=O)NC[C@@H](CCC(=O)N3CCc4ccccc43)N2C1 | · | · | · | -2%[176 µM] | · | ·
Cc1ccc2nc(Cl)c3cc(C(=O)NCCCN4CCCC4)sc3c2c1 | 4% | -32% | 50µM* | 1% | 17% | -3%
CN(Cc1cccc(C(F)(F)F)c1)S(=O)(=O)c1cccs1 | · | · | · | 4%[176 µM] | · | ·
COc1ccc(OCc2ccc(-c3nc(C#N)c(NCCc4ccccc4)o3)o2)cc1 | · | · | · | -30% | · | ·
CCOC(=O)c1ccc(NC(=O)c2nc[nH]c2C(=O)NC[C@@H](C)O)cc1 | · | · | · | 11% | · | ·
COc1ccc(-c2nc(CS(=O)CC(=O)NCC(OC)OC)c(C)o2)cc1OC (stereo unspecified) | · | · | · | -10% | · | ·
Cn1c(C(=O)N2CCc3ccccc3C2)cc2oc3ccccc3c21 | -13% | 79µM* | ? | · | ? | ?
c1ccc2c(c1)CC/C2=N/Nc1nc2ccccc2[nH]1 | 35µM* | -29% | 5% | ? | 9% | ?
CCOC(=O)C(C(=O)OCC)C(Nc1ccccc1)c1ccccc1 (stereo unspecified) | -5% | -18% | 3%[59 µM] | -2% | 29% | 2%
COc1ccc(C(CC(=O)N2CCCC2)c2c(OC)cc(OC)c3c(-c4ccccc4)cc(=O)oc23)cc1 (stereo unspecified) | -26% | 50µM* | 14%[12.7 µM] | ? | -16% | 56µM*
Fc1ccccc1-n1cc(-c2ccccc2)[nH]c1=S | -23% | ? | 3.5µM* | ? | 1% | ?
O=C(COc1ccc(Cl)cc1)N1CCN(c2ccccc2)C(=O)C1 | · | · | · | 13% | · | ·
Cc1ccc(C(=O)OCc2cc3ccccc3[nH]c2=O)cc1 | 12% | -12% | -5% | 10% | 16% | 2%
COc1cc(C(C)=O)ccc1OCC(O)CNCC1(N2CCCCC2)CCCCC1 (stereo unspecified) | ? | 3.2µM* | 28µM* | -25% | ? | 50µM*
CN(C(=O)COC(=O)/C=C/c1cccc2cccnc12)c1ccccc1 | · | · | · | 0% | · | ·
CN(C)CCCOc1cccc(Oc2ccccc2)c1 | -47% | 56µM* | 14µM* | ? | ? | ?
CCOC(=O)CSc1nnc(-c2cccnc2)o1 | 19% | -12% | 5%[59 µM] | 1% | 19% | -4%
SMILES | Sfp inh | JMJD2A Tudor | G9a block | 12-LOX inh | HP1b chromo inh | BAZ2B block
Cc1ccc(/C=N/NC(=O)c2cc(C3CC3)nc3ccccc23)o1 | 50µM* | -19% | 2%[59 µM] | -11% | 7% | ?
O=C(NNc1cccc([N+](=O)[O-])c1)/C(=C\c1cccnc1)NC(=O)c1ccccc1 | -19% | -8% | 50µM* | 0% | 24% | -24%
CC(C)c1nc(NCc2ccccc2)c(C#N)c2c1CCCC2 | 9% | 6%[11.4 µM] | 25% | 0% | 16% | -3%
COc1ccc(/C=N\NC(=S)SCN2C(=O)C3CCC(C)(C2=O)C3(C)C)cc1 (stereo unspecified) | · | ? | · | -12% | 1% | ·
CC(C)Oc1ccc(C(=O)NCC(c2ccc(N(C)C)cc2)N2CCc3ccccc32)cc1 (stereo unspecified) | · | 7.1µM* | 14µM* | -18% | ? | 16µM*
Cc1c(P(=O)(c2ccccc2)c2ccccc2)c2ccccc2n1C | · | 22µM* | · | 20µM* | · | ·
CCCNC(=O)c1ccc(N2CCC3(CC2)CC(c2ccccc2)=NO3)c(NC(=O)c2cccc(OC)c2)c1 | 13% | 56µM* | 45µM* | -15% | 23% | ?
CC1OC(CC(=O)O)CC2=C1C(=O)c1c(O)cccc1C2=O (stereo unspecified) | · | 56µM* | · | ? | ? | ·
CCN1C(=O)/C(=C2/C=Cc3ccccc3N2C)OC1=S | -19% | -25%[11.4 µM] | 20µM* | -7% | 6% | -29%
Cc1cc(C)c(C(=O)c2cc3ccccc3o2)c(C)c1 | · | · | · | -18% | · | ·
Cn1c2ccc(CC(=O)O)cc2c2cc(CC(=O)O)ccc21 | -13% | -12% | 50µM* | -15% | 27% | ?
O=C(O)COc1ccc(C(=O)c2cccs2)c(Cl)c1Cl | 14% | · | -40%[12.7 µM] | · | · | ·
COc1ccc(NC(=O)CSCc2cnn(-c3ccccc3)c2-n2cccc2)cc1 | · | -7% | -13%[59 µM] | -9% | 55% | -39%
Cc1ccc(NS(=O)(=O)c2ccc(Cl)c(C(=O)O)c2)cc1Cl | · | · | · | -5% | · | ·
Cc1nc(SCC(=O)Nc2ccc(N3CCOCC3)cc2)nc(C)c1C | ? | -13% | 40µM* | 4% | 27% | -33%
O=c1c(-c2cc(F)cc(F)c2)nc2cnc(N3CCNCC3)nc2n1Cc1ccc(F)cc1 | 18µM* | · | 14%[0.501 µM] | -38% | · | ·
O=C(Nc1ccncc1)c1cncc(Br)c1 | -3% | -20% | ? | ? | 32% | -29%
